In the library only some 7.4% were active in any assay of this set; here they are far more common.
ELG1 genotox – inducers of genotoxicity in HEK293T ELG1-luciferase cells. HEK293T ELG1-luciferase reporter, luminescence, 16 h. Potency, µM (series often up to 46 µM), for the others: top-dose activity change, positive = activation, actives largely listed as activators. 330,000 compounds, 1.3% hits. AID 504466; further: % of control where 0% means no effect; nearly all actives have a fitted effect of over 60% in size
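Screening used a luciferase reporter fused to human ELG1 in HEK293T cells. Luminescence was read on a CCD plate imager after 16 hr exposure and 30 min ONE-Glo incubation.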
SMN2 splice enh – increases expression of the SMN2 splice variant | HEK293 SMN2-luciferase splicing reporter, luminescence, 30-36 h | Potency, µM (top dose mostly 46.1 µM), for inactives: at the highest dose activity change, positive = activation, most hits filed as activators | 210,000 compounds, 2.8% hits | AID 1458; further: % of control where 0% means no effect; nearly all actives have a fitted effect of over 55% in size
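HEK293 cells carry an SMN2 minigene-luciferase reporter in which exon 7 inclusion puts luciferase in frame. Cells were seeded at 2000 cells/well, attached for 10-12 hours, then exposed to compounds for 30-36 hours at 37C before ONE-Glo luminescence.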
NPC1 prom act – activates the NPC1 promoter. AID 485313. Potency, µM (highest dose often 9.22 µM), without a hit: top-dose activation, hits mostly activators. Huh7 NPC1 promoter luciferase reporter, 24 h. 320,000 compounds, 2.4% hits; further: % of control where 0% means no effect; nearly all actives have a fitted effect of over 60% in size
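Compounds in DMSO were transferred onto Huh7 NPC1-luciferase reporter cells pre-incubated 2 h; after 24 h at 37 °C, Amplite reagent was dispensed and luminescence recorded 10 min later.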
Rab9 promoter act – Rab9 promoter activation | Huh7 Rab9 promoter-luciferase reporter, luminescence, 24 h | Potency, µM (doses to about 9.22 µM), for the others: at the top dose activation, negative = inhibition, most hits filed as activators | 320,000 compounds, 2.8% hits; further: % of control where 0% means no effect; nearly all actives have a fitted effect of over 60% in size
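Promoter activation is measured as luciferase luminescence in Huh7 cells stably transfected with a Rab9 promoter–luciferase construct, following 24 h compound exposure at 37 °C and 10 min reagent incubation at ambient temperature.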
p53 reactivation – re-activators of mutant p53. H1299 p53-A138V BP100-luciferase reporter, luminescence, 24 h. Potency, µM (doses to about 92.2 µM), for inactives: top-dose activity change, positive = activation, most hits filed as activators. 320,000 compounds, 0.063% hits. AID 504706; further: % of control where 0% means no effect; nearly all actives have a fitted effect of over 45% in size
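p53-null H1299 cells stably carrying temperature-sensitive p53-A138V and a BP100-luciferase reporter were pinned with compounds (4-point, 1:5 series) and held 24 hrs at 37 deg C. Luminescence was read 10 min after detection reagent.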
FLuc counter – inhibits or activates purified firefly luciferase, miR-21 counter-screen; purified FLuc, Km substrates, luminescence inhibition; Potency, µM (titrated, usually from 57.5 µM), inactives show at the top dose activity change, negative = inhibition, actives largely listed as inhibitors; P08659; 360,000 compounds, 6.9% hits;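 further: plate controls were vehicle for no effect and reference inhibitor for full effect; nearly all actives have a fitted effect of over 55% in size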
Target sequence (P08659 whole entry, looked up): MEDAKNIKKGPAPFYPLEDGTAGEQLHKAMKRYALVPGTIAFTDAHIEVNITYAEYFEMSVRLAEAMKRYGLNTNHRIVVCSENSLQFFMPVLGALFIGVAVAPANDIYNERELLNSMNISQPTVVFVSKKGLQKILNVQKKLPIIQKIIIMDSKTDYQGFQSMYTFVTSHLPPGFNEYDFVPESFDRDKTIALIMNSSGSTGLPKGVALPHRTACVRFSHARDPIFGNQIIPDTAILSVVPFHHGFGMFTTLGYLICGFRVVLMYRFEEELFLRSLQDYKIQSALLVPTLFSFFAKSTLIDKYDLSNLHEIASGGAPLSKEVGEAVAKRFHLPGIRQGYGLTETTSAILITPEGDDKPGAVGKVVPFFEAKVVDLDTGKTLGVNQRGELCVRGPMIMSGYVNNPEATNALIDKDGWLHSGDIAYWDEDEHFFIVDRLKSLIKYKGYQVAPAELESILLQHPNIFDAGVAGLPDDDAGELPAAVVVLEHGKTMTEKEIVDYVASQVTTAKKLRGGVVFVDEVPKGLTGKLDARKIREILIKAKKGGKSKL
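Biochemical qHTS of compounds, final roughly 60 µM downward over six points, against 10 nM purified firefly luciferase using Km concentrations of substrates (10 uM D-luciferin, 10 uM ATP) in Tris acetate pH 7.5 buffer; luminescence output.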
The depositor's hits bear a star; ? = inconclusive; . = no result shown; [ ] = remark or other dose. The call rests on the fitted dose curve; in most records, active means well fitted curve in the direction sought with a large enough effect; inconclusive means small, poorly fitted or top-dose-only effect, or another doubt; inactive means no such curve, though single readings can be large; an effect the other way counts as inactive or inconclusive. Potency means the concentration at half of the fitted maximal effect.

SMILES	ELG1 genotox	SMN2 splice enh	NPC1 prom act	Rab9 promoter act	p53 reactivation	FLuc counter
CCCCOc1ccc(CSCCN=C(N)N)cc1	15µM*	.	-15%	-13%	-5%	21µM*
O=C(COc1ccc(F)cc1)NCC(c1ccc(Cl)cc1)N1CCCCC1 (stereo not given)	.	.	.	.	.	-8%
Cc1ccc(Cn2cnc3nc4c(cc3c2=O)CC(C)CC4)cc1 (stereo not given)	.	.	.	.	.	12µM*
Cc1cccc(NC(=O)CS(=O)(=O)c2nc(-c3ccccc3)cn2-c2cccc(Cl)c2)c1C	.	28%	.	.	.	4%
Cc1cc(Cl)ccc1OCC(=O)NNC(=O)c1cccnc1	-4%	.	1%	17%	19%	19µM*
CCCNC(=O)COC(=O)c1cc(-c2ccc(OC)cc2)nc2ccccc12	6%	3%	11%	17%	-3%	?
CC(C)(C)c1ccc(Cn2cnc(-c3ccc([N+](=O)[O-])cc3)c2)cc1	?	27%	?	?	28µM*	19µM*
O=C(/C=C/Nc1ccc(F)c(Cl)c1)c1ccccc1	18µM*	.	?	3.5µM*	?	2.4µM*
O=C(Nc1ccc([N+](=O)[O-])cc1)Nc1ccc2c(c1)OCCO2	-6%	6.3µM*	1µM*	0.79µM*	16%	2.1µM*
COc1cc(C(=O)Nc2cccc(-c3nc4cc(C)cc(C)c4o3)c2)cc(OC)c1OC	-6%	-16%	-3%	-3%	25%	5.4µM*
O=C(COC(=O)c1ccccc1Nc1ccccc1)c1ccccc1	2%	10%	-2%	4%	25%	13µM*
Cc1[nH]c(-c2ccc(F)cc2)cc1C(=O)N1CCN(c2cccc(Cl)c2)CC1	-4%	.	0%	-7%	-6%	-1%
O=C(c1cnc(N2CCCCC2)c2ccccc12)N1CCN(c2ccc(Cl)cc2)CC1	.	.	.	.	.	-10%
Cc1ccc(NC(=O)c2cc3nc(-c4ccccc4)cc(-c4ccccc4)n3n2)cc1	.	15%	.	.	.	7%
Cc1ccc(C)n1-c1nnc(N2CCCC(C(=O)NCc3cccc(F)c3)C2)s1 (stereo not given)	.	5%	.	.	.	-5%
Cc1cccc(NC(=O)C(=O)C2C(=O)Nc3ccccc32)c1 (stereo not given)	4%	.	21%	18%	8%	15µM*
Cc1ccc(OCC(=O)Nc2ccc3c(c2)nc(CCNC(=O)c2ccco2)n3C)cc1	.	-25%	.	.	.	-15%
CCOc1ccc(Oc2nc(NCC(C)C)nc(OC)n2)nn1	?	23%	-1%	-1%	0%	1%
COc1ccccc1N1CCN(/N=C/C=C\c2ccco2)CC1	?	13µM*	1.1µM*	2µM*	?	4.8µM*
CCOC(=O)c1c(C)oc2ncnc(Nc3ccc(CC)cc3)c12	.	-1%	.	.	.	-1%
Cc1ccc2cc(CCNC(=O)c3cccs3)c(=O)[nH]c2c1C	?	10µM*	2.8µM*	2.8µM*	?	5.4µM*
CC1(C)C(=O)C(c2ccccc2)=C2CN3C(=O)N(CCc4ccccc4)C(=O)C3(Cc3ccc(C(F)(F)F)cc3)C=C21 (stereo not given)	.	-17%	.	.	.	.
O=C(Nc1nccs1)c1ccc(-c2ccccc2Cl)o1	4.1µM*	11µM*	2.5µM*	2.5µM*	31%	2.4µM*
Clc1ccc(CN2CCCCCCC2)cc1Cl	0%	?	0%	-2%	-2%	5%
CCCC(=O)N1CCN(c2nc3ccc(Cl)cc3s2)CC1	?	.	?	?	11%	12µM*
SMILES	ELG1 genotox	SMN2 splice enh	NPC1 prom act	Rab9 promoter act	p53 reactivation	FLuc counter
Cc1ccc2[nH]c(=O)c(CN(C)C(=O)c3cccs3)cc2c1	7%	-9%	9%	-1%	-1%	-7%
CC(=O)c1cccc(NS(=O)(=O)c2ccc(N/C=C\C(=O)c3ccc(C)cc3)cc2)c1	2%	-23%	-13%	-4%	?	5%
COc1ccc(CCN2CC(C(=O)NCCCn3nc(C)cc3C)CCC2=O)cc1 (stereo not given)	0%	.	3%	-10%	7%	-18%
Cc1cccc(N2C(=O)CCSC23C(=O)N(Cc2ccc(F)cc2)c2ccccc23)c1 (stereo not given)	.	.	.	.	.	-10%
O=C(N/N=C/c1cccs1)c1n[nH]c2c1CCCC2	?	.	?	0.1µM*	-6%	0.85µM*
CC(=O)Nc1ccc(NC(=O)c2ncoc2-c2ccco2)cc1	.	.	.	.	.	19µM*
Cc1ccc(/C=C2/SC(=S)N(C3CCCCC3)C2=O)o1	7%	.	1%	16%	2%	3%
Cc1cccc(C#Cc2ccccc2)n1	8.2µM*	13µM*	5.8µM*	5µM*	16%	6µM*
CCc1ccc(OCC(=O)NC(=S)Nc2cccc(CO)c2)c(Br)c1	?	13µM*	1.8µM*	2.8µM*	?	6µM*
COc1ccc(NC(=O)N2CC3(CCN(C(=O)c4ccncc4)CC3)C2)cc1	.	5%	.	.	.	.
O=C(c1cccc(F)c1)N1CCC2(CCCN(c3ncccn3)C2)CC1	.	-13%	.	.	.	.
O=C(/C=C/c1ccc(Cl)c([N+](=O)[O-])c1)Nc1cccnc1	7%	6%	0%	-10%	?	-11%
COc1cccc(CNC(=O)c2cc(=O)[nH]c3ccc(S(=O)(=O)N4CCCC4)cc23)c1	.	0%	.	.	.	2%
N/C(=N\OC(=O)c1ccc(Br)cc1)c1ccccc1	?	?	3.2µM*	2.8µM*	?	0.21µM*
CCOc1ccc(N=NC2C(=O)N(C(N)=S)N=C2C)cc1 (stereo not given)	18µM*	.	2.8µM*	4µM*	5%	3.8µM*
Cc1nc2sc(-c3ccccc3)cc2c(=O)n1-n1cccc1	?	.	1.3µM*	1.6µM*	?	7.6µM*
Cc1nn(-c2ccc(Cl)cc2)c(=O)c2ccccc12	?	13µM*	4.5µM*	2.8µM*	20%	17µM*
COc1ccc(Cl)cc1NC(=O)CSc1nnc(C)n2c1cc1occc12	.	.	.	.	.	-2%
COC(=O)C1=C(O)/C(=C\c2cc(C)n(-c3ccccc3F)c2C)N=C1C	?	2%	7%	27%	3%	0.85µM*
O=C(NNc1nc2c(F)cc(F)cc2s1)c1ccccc1	-1%	22%	-1%	-3%	-3%	4%
CC1(C)CC(=O)C=C(NNC(=O)c2ccccc2O)C1	17%	18µM*	?	3.2µM*	2%	0.85µM*
COc1ccc(S(=O)(=O)N2CCCCC2)cc1NC(=O)Cn1cnc2c1c(=O)n(C)c(=O)n2C	7%	.	.	.	-7%	.
